What all share (design): scale not given: direction of the effect not stated beside the values
In assay [1] the target is Protein translocase subunit SecA (Escherichia coli (strain K12)) (UniProt P10408). Nature of the assay: Assay to Identify E. coli SecA ATPase Inhibitors. The settings on record: 30 µM. The class given is functional.
Assay [2] concerns the target T1, Ubiquitin-activating enzyme e1, putative (Leishmania donovani (strain BPK282A1)) (UniProt E9BSI1).
T1 sequence (whole entry): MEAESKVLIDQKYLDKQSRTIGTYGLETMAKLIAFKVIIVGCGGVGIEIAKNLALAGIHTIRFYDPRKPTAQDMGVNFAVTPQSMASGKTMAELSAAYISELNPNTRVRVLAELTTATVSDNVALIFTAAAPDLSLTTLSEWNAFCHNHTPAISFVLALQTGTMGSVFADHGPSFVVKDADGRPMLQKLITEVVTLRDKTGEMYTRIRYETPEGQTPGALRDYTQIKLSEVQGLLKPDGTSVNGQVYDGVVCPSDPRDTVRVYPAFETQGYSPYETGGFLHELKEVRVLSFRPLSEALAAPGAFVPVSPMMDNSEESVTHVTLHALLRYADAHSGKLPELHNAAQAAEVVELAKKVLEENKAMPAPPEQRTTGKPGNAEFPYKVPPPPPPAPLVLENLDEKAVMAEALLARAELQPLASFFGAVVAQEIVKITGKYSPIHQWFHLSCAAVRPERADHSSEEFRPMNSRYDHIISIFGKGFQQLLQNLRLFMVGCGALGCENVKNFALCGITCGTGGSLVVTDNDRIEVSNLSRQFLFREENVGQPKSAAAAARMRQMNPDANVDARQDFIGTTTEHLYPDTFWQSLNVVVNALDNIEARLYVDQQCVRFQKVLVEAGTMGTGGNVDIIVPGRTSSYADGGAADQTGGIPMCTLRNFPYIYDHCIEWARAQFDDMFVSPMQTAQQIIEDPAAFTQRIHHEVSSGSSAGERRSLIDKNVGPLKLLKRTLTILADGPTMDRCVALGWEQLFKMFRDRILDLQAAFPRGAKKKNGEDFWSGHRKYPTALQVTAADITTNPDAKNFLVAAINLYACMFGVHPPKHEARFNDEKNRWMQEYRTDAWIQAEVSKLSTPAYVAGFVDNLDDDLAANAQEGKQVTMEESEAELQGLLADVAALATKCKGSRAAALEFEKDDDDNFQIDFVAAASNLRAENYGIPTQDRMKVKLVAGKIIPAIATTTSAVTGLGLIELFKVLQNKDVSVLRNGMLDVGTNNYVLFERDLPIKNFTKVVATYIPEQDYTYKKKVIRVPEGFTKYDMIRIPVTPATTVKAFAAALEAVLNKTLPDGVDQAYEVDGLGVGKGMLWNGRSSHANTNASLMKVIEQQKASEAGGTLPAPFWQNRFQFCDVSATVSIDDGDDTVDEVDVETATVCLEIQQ
Nature of the assay: Leishmania donovani Ubiquitin Activating Enzyme (LdE1). The class given is functional. The settings on record: 30 µM.

For assay [3], the target named is Sialic acid-binding Ig-like lectin 9 (Homo sapiens) (UniProt Q9Y336). Kind of assay: Hs-Siglec9 ALPHAscreen SOP 20170721. The settings on record: 10 µM. On the technique in general: In Alpha technology, singlet oxygen from a donor bead excites a nearby acceptor bead.
Sialic acid-binding Ig-like lectin 9 (Homo sapiens), sequence (Q9Y336 whole entry): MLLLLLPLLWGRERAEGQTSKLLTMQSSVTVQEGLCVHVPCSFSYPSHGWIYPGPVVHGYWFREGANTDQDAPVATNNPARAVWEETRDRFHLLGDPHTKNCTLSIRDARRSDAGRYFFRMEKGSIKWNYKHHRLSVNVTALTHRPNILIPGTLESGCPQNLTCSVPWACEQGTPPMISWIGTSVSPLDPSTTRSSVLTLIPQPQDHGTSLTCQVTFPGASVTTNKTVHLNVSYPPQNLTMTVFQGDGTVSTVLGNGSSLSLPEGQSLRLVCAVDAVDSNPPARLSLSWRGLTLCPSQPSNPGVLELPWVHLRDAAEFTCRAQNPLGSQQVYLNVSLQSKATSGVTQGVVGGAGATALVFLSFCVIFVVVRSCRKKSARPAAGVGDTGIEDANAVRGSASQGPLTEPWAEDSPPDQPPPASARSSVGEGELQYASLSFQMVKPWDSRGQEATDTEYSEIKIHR
A further assay relates to Trypanosoma cruzi. Nature of the assay: Trypanosoma cruzi phosphomannomutase and mannose-1-phosphate guanylyltransferase assay. The class given is functional. The settings on record: 10 µM.
Assay [4] deals with T2, Arginase-2, mitochondrial (Homo sapiens) (UniProt P78540).
T2 sequence (whole entry): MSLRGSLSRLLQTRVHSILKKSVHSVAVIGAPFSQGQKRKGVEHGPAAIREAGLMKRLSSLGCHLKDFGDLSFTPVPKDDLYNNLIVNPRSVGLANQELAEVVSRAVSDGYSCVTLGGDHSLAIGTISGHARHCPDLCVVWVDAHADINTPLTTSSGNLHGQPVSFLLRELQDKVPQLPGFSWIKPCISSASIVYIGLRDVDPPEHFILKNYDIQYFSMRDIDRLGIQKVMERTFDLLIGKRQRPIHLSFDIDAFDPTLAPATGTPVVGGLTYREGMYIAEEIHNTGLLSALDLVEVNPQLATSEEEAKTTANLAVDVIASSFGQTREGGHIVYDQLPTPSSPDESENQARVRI
Nature of the assay: in vitro enzyme assay to detect the production of urea directly proportional to the activity of Arginase II. Also: in the data most compounds retested in dose-response had high values. The class given is functional. Conditions: 33.3 µM.

Assay [5] has as its target T3, Proteasome subunit beta (Trypanosoma cruzi) (UniProt O96673).
T3 sequence (whole entry): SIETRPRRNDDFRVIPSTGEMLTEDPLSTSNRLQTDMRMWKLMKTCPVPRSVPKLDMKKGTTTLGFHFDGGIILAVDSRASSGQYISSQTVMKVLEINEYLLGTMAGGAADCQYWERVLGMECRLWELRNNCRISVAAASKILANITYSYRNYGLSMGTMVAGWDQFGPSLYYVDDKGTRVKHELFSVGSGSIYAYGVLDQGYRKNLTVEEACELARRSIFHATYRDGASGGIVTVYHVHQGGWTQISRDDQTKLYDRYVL
Nature of the assay: Trypanosoma cruzi proteasome chymotrypsin-like activity (TcProtChymo) assay. Also: in the data most compounds retested in dose-response had high values. The class given is functional. The settings on record: 9.37 µM.

The species named for the next assay is Homo sapiens. Nature of the assay: To identify inhibition of the IFN signalling (Jak-Stat) pathway via expression of an eGFP reporter gene under the control of an IFN-stimulated response element (ISRE) containing MxA promoter. The class given is functional. The settings on record: 30 µM. (Reporter assays use an easily measured gene product as a stand-in for the process of interest.)

Assay [6] addresses T4, Tyrosyl-tRNA synthetase, putative (Trypanosoma cruzi (strain CL Brener)) (UniProt Q4DSP6).
T4 sequence (whole entry): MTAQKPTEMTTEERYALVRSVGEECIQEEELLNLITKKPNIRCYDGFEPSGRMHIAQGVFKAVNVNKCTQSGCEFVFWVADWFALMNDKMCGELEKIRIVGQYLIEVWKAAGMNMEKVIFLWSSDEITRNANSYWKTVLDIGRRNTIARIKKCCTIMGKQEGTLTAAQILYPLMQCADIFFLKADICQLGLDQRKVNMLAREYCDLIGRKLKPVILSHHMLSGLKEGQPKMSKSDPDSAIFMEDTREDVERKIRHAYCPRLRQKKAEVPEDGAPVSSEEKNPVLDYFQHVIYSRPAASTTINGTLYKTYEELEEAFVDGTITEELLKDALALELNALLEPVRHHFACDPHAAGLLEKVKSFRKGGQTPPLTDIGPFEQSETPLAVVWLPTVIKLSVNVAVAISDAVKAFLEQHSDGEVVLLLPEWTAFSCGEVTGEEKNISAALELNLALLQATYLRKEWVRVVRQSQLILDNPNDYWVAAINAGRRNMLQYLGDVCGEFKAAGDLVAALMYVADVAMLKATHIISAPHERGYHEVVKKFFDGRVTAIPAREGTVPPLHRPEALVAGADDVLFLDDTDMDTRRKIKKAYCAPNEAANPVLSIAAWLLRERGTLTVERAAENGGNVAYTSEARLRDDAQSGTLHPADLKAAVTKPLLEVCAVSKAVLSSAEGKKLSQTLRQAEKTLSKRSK
Kind of assay: Trypanosoma cruzi tyrosyl tRNA synthetase (TcYRS) _High Tyrosine SOP. Also: in the data most compounds retested in dose-response had high values. The class given is functional. Conditions: 30 µM.

Assay [7] has as its target T4, Tyrosyl-tRNA synthetase, putative (Trypanosoma cruzi (strain CL Brener)). Kind of assay: Trypanosoma cruzi tyrosyl tRNA synthetase (TcYRS) SOP. The class given is functional. Conditions: 30 µM.
Assay [8] addresses Chromo domain-containing protein 1 (Saccharomyces cerevisiae (strain ATCC 204508 / S288c) (Baker's yeast)) (UniProt P32657). Kind of assay: ScCHD-1 Enzyme Inhibition Assay. Also: in the data most compounds retested in dose-response had high values. The class given is functional. Conditions: 30 µM.

Molecules are shown by their SMILES. For some of these results: Potency and affinity values are given separately.

Chromo domain-containing protein 1 (Saccharomyces cerevisiae (strain ATCC 204508 / S288c) (Baker's yeast)), sequence (P32657 whole entry, the tested form may be a part): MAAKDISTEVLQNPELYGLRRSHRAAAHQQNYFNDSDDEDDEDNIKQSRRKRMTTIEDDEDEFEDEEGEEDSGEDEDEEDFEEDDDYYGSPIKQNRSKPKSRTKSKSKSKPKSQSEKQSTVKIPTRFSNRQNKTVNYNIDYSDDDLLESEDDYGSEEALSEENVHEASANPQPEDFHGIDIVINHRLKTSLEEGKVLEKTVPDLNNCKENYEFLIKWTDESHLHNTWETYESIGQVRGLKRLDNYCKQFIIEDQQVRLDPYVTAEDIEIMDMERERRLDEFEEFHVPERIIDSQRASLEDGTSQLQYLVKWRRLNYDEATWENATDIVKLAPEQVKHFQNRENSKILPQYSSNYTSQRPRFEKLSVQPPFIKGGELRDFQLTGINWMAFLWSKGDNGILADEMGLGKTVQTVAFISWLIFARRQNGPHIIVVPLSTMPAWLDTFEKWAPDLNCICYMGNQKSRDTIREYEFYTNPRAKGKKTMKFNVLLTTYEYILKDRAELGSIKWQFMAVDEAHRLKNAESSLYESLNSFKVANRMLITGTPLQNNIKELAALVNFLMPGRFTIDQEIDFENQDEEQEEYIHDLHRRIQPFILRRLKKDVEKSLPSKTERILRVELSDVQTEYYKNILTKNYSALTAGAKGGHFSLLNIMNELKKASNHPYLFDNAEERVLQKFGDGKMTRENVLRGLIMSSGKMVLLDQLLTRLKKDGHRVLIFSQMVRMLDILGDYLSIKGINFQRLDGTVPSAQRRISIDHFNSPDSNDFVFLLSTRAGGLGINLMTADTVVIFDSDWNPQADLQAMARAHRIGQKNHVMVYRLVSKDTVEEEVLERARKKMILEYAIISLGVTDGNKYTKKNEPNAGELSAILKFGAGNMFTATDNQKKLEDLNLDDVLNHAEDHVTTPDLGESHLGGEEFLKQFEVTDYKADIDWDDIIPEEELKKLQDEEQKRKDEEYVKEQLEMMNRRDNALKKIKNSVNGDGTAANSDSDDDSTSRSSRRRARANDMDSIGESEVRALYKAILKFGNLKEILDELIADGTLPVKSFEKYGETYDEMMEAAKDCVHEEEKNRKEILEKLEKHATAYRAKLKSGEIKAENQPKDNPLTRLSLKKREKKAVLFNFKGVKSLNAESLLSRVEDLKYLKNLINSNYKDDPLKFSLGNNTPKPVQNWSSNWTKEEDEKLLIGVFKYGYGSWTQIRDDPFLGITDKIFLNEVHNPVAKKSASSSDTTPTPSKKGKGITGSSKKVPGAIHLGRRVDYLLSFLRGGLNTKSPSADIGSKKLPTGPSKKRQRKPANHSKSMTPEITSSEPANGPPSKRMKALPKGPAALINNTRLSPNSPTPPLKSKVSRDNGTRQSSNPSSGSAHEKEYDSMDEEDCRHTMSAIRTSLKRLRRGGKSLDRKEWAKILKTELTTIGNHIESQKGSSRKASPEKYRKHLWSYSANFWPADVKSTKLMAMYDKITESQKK
Protein translocase subunit SecA (Escherichia coli (strain K12)), sequence (P10408 whole entry): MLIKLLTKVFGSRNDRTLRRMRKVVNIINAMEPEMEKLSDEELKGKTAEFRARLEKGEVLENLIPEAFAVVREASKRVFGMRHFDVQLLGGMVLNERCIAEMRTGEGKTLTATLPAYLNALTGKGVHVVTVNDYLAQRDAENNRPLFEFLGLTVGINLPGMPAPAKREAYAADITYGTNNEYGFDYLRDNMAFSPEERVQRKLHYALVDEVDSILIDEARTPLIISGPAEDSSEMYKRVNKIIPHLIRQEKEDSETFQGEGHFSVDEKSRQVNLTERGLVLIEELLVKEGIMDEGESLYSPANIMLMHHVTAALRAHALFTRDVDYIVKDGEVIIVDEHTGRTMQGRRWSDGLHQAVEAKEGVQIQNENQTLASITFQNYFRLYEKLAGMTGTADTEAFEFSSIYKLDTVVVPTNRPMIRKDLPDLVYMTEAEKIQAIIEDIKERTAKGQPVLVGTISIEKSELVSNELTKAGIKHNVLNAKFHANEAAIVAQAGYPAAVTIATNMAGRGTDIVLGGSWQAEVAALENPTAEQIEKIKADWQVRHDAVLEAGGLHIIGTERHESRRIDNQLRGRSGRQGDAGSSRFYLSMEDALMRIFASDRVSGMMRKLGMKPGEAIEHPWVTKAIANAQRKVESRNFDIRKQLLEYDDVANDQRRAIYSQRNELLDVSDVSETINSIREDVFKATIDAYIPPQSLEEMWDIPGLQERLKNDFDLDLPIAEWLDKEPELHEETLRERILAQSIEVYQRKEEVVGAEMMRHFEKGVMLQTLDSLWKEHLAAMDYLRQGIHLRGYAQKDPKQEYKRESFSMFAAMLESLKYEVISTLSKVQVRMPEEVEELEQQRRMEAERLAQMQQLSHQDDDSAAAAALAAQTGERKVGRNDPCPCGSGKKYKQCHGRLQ

As to `Cn1ccnc1CN1CCN(Cc2noc(-c3ccccc3)n2)CC1`, the Percent Effect in [1] is -3.61%; in assay [2], 10.7%; in assay [3] it was -0.35%; in the assay on Trypanosoma cruzi, -6.02%; in [4] it was 3.99%; in assay [5], 7.55%. Besides, the Percent Effect was 13.5% in the assay filed under Homo sapiens, 3.68% in [6], 7.69% in [7] and -9.67% in assay [8].

For `CS(=O)(=O)NCC1CCCN(C(=O)c2cc3ccccc3o2)C1` (stereo not given), the Percent Effect in assay [1] is -0.17%; in assay [2] it was 28.6%; in [3] it was 3.25%; in the assay on Trypanosoma cruzi, 3.36%; in assay [4], -9.22%; in assay [5], 15.1%. Besides, the Percent Effect in the assay listed under Homo sapiens is 11.5%; in [6] it was 5.88%; in [7], 23.5%; in assay [8], -10.2%.

Take `CS(=O)(=O)N1CCC2(CC1)CC(CC(=O)N1CCCC1)c1ccccc12` (stereo not given): the Percent Effect in assay [1] was -6.42%; in assay [2], 6.49%; in assay [3] it was 10.4%; in the assay with Trypanosoma cruzi, -2.43%; in assay [4], -5.67%; in [5], 2.21%. For the same compound, the Percent Effect in the assay listed under Homo sapiens was -5.9%; in assay [6] it was 1.58%; in [7], -7.69%; in assay [8], 2.73%.

In the case of `COc1cccc(-c2noc(C3CCN(Cc4cn(C)nc4C)C3)n2)c1` (stereo not given), the Percent Effect is -3.83% in assay [1]; 14.7% in assay [2]; 3.58% in assay [3]; 5.72% in the assay on Trypanosoma cruzi; -1.33% in assay [4]; 14.1% in [5]. Also, the Percent Effect is 31.6% in the assay filed under Homo sapiens, 6.35% in assay [6], 20% in assay [7] and -24.7% in assay [8].

Consider `CC(=O)N1CCC2(CCN(C(=O)c3ccc(Cl)c(C(F)(F)F)c3)CC2)C1`, for which the Percent Effect in assay [1] was -7.31%; in [2], 6.49%; in assay [3], 5.74%; in the assay on Trypanosoma cruzi, 0.292%; in [4] it was -0.405%; in assay [5], 7.5%. For the same compound, the Percent Effect in the assay listed under Homo sapiens was -12.1%; in assay [6], 6.84%; in assay [7], 7.69%; in [8], 3.63%.

As to `O=C(c1ccccn1)N1CCN(c2ccc(-c3cccnc3)nn2)CC1`, the Percent Effect is -3.31% in assay [1]; 11.7% in [2]; 4.87% in [3]; 1.31% in the assay with Trypanosoma cruzi; 4.11% in assay [4]; 21.7% in assay [5]. The Percent Effect was 1.87% in the assay filed under Homo sapiens, 0.966% in [6], 10% in assay [7] and -7.95% in assay [8].

In the case of `c1cnn(CC2CCCN2Cc2nc(-c3ccoc3)no2)c1` (stereo not given), the Percent Effect in assay [1] was -4.7%; in assay [2] it was 5.33%; in assay [3], 2.88%; in the assay with Trypanosoma cruzi it was 3.41%; in [4], -4.88%; in assay [5], 10.3%. The Percent Effect was -9.56% in the assay filed under Homo sapiens, 4.74% in [6], 7.69% in assay [7] and -12.5% in [8].

For the origin of these results see ChEMBL document CHEMBL3988442, “University of Dundee, Small-Polar-MMV Screening Library” (2021).
